In PubChem BioAssay (NCATS):
Where “and” joins values, the source holds several entries; their conditions need not be identical. Equal values may be shown once. Records with an inconclusive call do not appear. A call without a number means that no potency is given here. Calls of active or inactive are those of the source. The call rests on the fitted dose curve; in most records, active means well fitted curve in the direction sought with a large enough effect; inconclusive means small, poorly fitted or top-dose-only effect, or another doubt; inactive means no such curve, though single readings can be large; an effect the other way counts as inactive or inconclusive.

Legend:
[1] = molecular target: Calcium and integrin-binding protein 1 (Homo sapiens) (UniProt Q99828); test: Primary qHTS for Identification of Calcium Integrin Binding Protein 1 (CIB1) Competitor (AID 1508620);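 further: GST tagged CIB1 binding a fluorescein labelled alphaIIb integrin peptide tracer; top concentration of the series differs between compounds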
Sequence of Calcium and integrin-binding protein 1 (Homo sapiens) (Q99828 whole entry, looked up): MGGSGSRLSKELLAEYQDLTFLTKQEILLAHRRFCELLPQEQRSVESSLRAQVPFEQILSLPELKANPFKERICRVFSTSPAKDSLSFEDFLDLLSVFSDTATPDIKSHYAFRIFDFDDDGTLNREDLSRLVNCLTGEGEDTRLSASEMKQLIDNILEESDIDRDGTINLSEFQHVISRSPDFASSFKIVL
Method in brief: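 Fluorescence polarization competition: GST-tagged CIB1 (1 uM final) preincubated with compound 15 min at room temperature, then FITC-labelled alphaIIb peptide (100 nM final) added. After 15 min at room temperature, polarization read at Ex 480/Em 540.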

[2] = Primary qHTS for inhibitors of nuclear receptor binding SET domain protein 2 (NSD2) in an isogenic RCH-ACV NSD2 p.E1099K mutant (9B) (AID 1645876); further: nearly all actives have a fitted effect of over 70% in size; further: potency means the concentration at half of the fitted maximal effect
[3] = Primary qHTS for inhibitors of nuclear receptor binding SET domain protein 2 (NSD2) in an RCH-ACV wild type WT cells (2C) (AID 1645877); further: nearly all actives have a fitted effect of over 70% in size; further: potency means the concentration at half of the fitted maximal effect

Row | Compound | Potency [1] | Potency [2] | Potency [3]
1 | CC(C)CCNC(=O)[C@H](CC(C)C)NC(=O)[C@H]1O[C@@H]1C(=O)O | inactive | inactive | inactive
2 | COC1C=C(C)C(O)(CO)C2(C)CCCC(C)(C)C12 (centres undefined) | inactive | inactive | inactive
3 | C=CS(=O)(=O)NC1CCN(C(=O)CNc2cc(I)c(Cl)cc2OC)CC1 | inactive | 4.59 µM (active) | 3.25 µM (active)
4 | CNc1nc(Nc2ccc(C(=O)N3CCOCC3)cc2OC)nc2[nH]cc(Cl)c12 | inactive | 4.09 µM (active) | 2.9 µM (active)
5 | CCCCCCCCC(=O)N[C@H](CN1CCCC1)[C@H](O)c1ccc2c(c1)OCCO2 | inactive | 23 µM (active) | 18.3 µM (active)
6 | CN(c1ccc(NC(=O)Nc2ccccc2)cc1)S(=O)(=O)c1cnn(-c2ccc(F)cc2)c1 | inactive | 20.5 µM (active) | 16.3 µM (active)
7 | C[C@H]1CC[C@@]2(OC1)O[C@H]1CC3[C@@H]4CC[C@@H]5C[C@@H](O[C@@H]6O[C@H](CO)[C@@H](O[C@@H]7O[C@@H](C)[C@H](O)[C@@H](O)[C@H]7O)[C@H](O)[C@H]6O[C@@H]6O[C@H](CO)[C@@H](O)[C@H](O)[C@H]6O)CC[C@]5(C)C4CC[C@]3(C)[C@H]1[C@@H]2C (some centres undefined) | inactive | 3.88 µM (active) | 3.88 µM (active)
8 | O=C(NCCCNC(=O)c1ccc[nH]c1=O)c1cc(-c2ccccc2)on1 | inactive | 8.33 µM (active) | 9.34 µM (active)
9 | CCNC(=O)C#Cc1ccc2c(C(=Nc3ccc(CN(C)C)cc3)c3ccccc3)c(O)[nH]c2c1 | inactive | 0.512 µM (active) | 0.0102 µM (active)
10 | C=C1/C(=C/C=C2\CCC[C@]3(C)[C@@H]([C@H](C)CC[C@@H](O)C(C)(C)O)CC[C@@H]23)C[C@@H](O)C[C@@H]1O | inactive | 18.3 µM (active) | 10.3 µM (active)
11 | CC(=O)C1=C(O)C=C2Oc3c(C(C)=O)c(O)c(C)c(O)c3[C@]2(C)C1=O | inactive | inactive | inactive
12 | CC(C)(C)[C@H](NC(=O)c1ccc(N)c(Cl)c1)C(=O)N1CCC[C@H]1C(=O)N[C@H](C#N)CC(=O)O | inactive | inactive | inactive
13 | COc1ccc(C2(N(C)C(=O)c3ccc(NC(=O)c4ccco4)cc3)CCOCC2)cc1 | inactive | inactive | inactive
14 | CC(=O)O[C@@H]1CC[C@@]2(C)[C@H](CC[C@@H]3[C@@H]2C[C@H](OC(C)=O)[C@]2(C)[C@@H](C(C)=O)CC[C@@H]32)C1 | inactive | 23 µM (active) | 23 µM (active)
15 | C=C(C(=O)O[C@H]1C/C(C)=C/CC/C(CO)=C/[C@H]2OC(=O)C(=C)[C@H]12)C(O)CO (some centres undefined) | inactive | 7.13 µM (active) | 2.84 µM (active)
16 | C=C1C(=O)O[C@H]2C[C@@H](C)[C@@H]3CCC(=O)[C@@]3(C)C[C@H]12 | inactive | 3.65 µM (active) | 3.65 µM (active)
17 | COC1CC(O[C@H]2CC[C@]3(C)C4CC[C@@]5(C)C(=O)[C@]4(CC[C@@H]3C2)CC[C@@H]5C2=CC(=O)OC2)OC(C)C1OC1OC(COC2OC(CO)C(O)C(O)C2O)C(O)C(O)C1O (some centres undefined) | inactive | 1.54 µM (active) | 2.75 µM (active)
18 | C=C1CC2OC(=O)C(COC)C2C(OC(=O)/C(C)=C\C)CC2(C)OC1=CC2=O (centres undefined) | inactive | 3.58 µM (active) | 2.26 µM (active)
19 | CC1CC(=O)C2=C(C1)C1OC1C1(O)C2C(=O)c2cccc(O)c2C1O (centres undefined) | inactive | inactive | inactive
20 | COC(=O)CC[C@@H](C)C1CCC2C3CCC4C[C@H](OC(C)=O)CCC4(C)C3C[C@H](O)C21C (some centres undefined) | inactive | inactive | inactive
21 | Cn1ncnc1[C@H]1c2n[nH]c(=O)c3cc(F)cc(c23)N[C@@H]1c1ccc(F)cc1 | inactive | 200 nM (active) and 148 nM (active) | 28.2 nM (active) and 66.1 nM (active)
22 | CC(C)C(C)C(O)C1CC23CC(=O)C4(O)C(=C2CCC3C1C)C=CC1(O)CC(O)CCC14C (centres undefined) | inactive | inactive | inactive
23 | CC(=O)O[C@@]12CO[C@@H]1C[C@H](O)[C@@]1(C)C(=O)[C@H](O)C3=C(C)[C@@H](OC(=O)[C@H](O)[C@@H](NC(=O)OC(C)(C)C)c4ccccc4)C[C@@](O)([C@@H](OC(=O)c4ccccc4)C12)C3(C)C (some centres undefined) | inactive | 0.004 µM (active) | 0.0032 µM (active)
